According to PubChem BioAssay (NCI):
Compounds without any hit were thinned out: in the full panel of roughly 83,000, 20% have a hit.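 48-hour exposure, single concentration, 96-well plates; percent growth endpoint where 0 means no net growth. Active: below 10.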 Values without a mark were called inactive. The source made the active and inactive calls.

Assays:
Assay in all cases: NCI-60 one-dose screen, 48 h (100 = growth as untreated, 0 = no growth, -100 = all killed)
Details in all cases: 10 µM unless noted
HCT-15 colon = system: HCT-15 colon
HT29 colon = system: HT29 colon
SNB-75 CNS = system: SNB-75 CNS
SNB-19 CNS = system: SNB-19 CNS
U251 CNS = system: U251 CNS
PC-3 prostate = system: PC-3 prostate
SK-MEL-5 melanoma = system: SK-MEL-5 melanoma
UACC-62 melanoma = system: UACC-62 melanoma
LOX IMVI melanoma = system: LOX IMVI melanoma
SK-MEL-28 melanoma = system: SK-MEL-28 melanoma
SK-MEL-2 melanoma = system: SK-MEL-2 melanoma
EKVX NSCLC = system: EKVX NSCLC
SN12C renal = system: SN12C renal
UO-31 renal = system: UO-31 renal
TK-10 renal = system: TK-10 renal
ACHN renal = system: ACHN renal
CAKI-1 renal = system: CAKI-1 renal
A498 renal = system: A498 renal
CCRF-CEM leukemia = system: CCRF-CEM leukemia
MOLT-4 leukemia = system: MOLT-4 leukemia

CS(=O)(=O)c1ccc(-c2[nH]c3ccc(F)cc3c2/C=N/NC(N)=S)cc1
growth (HCT-15 colon): 20.4% | growth (HT29 colon): 3.14% (active) | growth (SNB-75 CNS): 22.4% | growth (SNB-19 CNS): 15.6% | growth (U251 CNS): 15.5% | growth (PC-3 prostate): 19.1% | growth (SK-MEL-5 melanoma): 17.3% | growth (UACC-62 melanoma): 14.7% | growth (LOX IMVI melanoma): 30.1% | growth (SK-MEL-28 melanoma): 39.5% | growth (SK-MEL-2 melanoma): 27.4% | growth (EKVX NSCLC): 31.8% | growth (SN12C renal): 21% | growth (UO-31 renal): 40.2% | growth (TK-10 renal): 37.8% | growth (ACHN renal): 25.2% | growth (CAKI-1 renal): 39.4% | growth (A498 renal): 17% | growth (CCRF-CEM leukemia): 2.97% (active) | growth (MOLT-4 leukemia): 11.7%

CC(=O)Nc1cccc(C2=CC(c3ccc(C)cc3)n3ncnc3N2)c1 (stereo not given)
growth (HCT-15 colon): 99.3% | growth (HT29 colon): 109% | growth (SNB-75 CNS): 94.2% | growth (SNB-19 CNS): 91.1% | growth (U251 CNS): 97.3% | growth (PC-3 prostate): 84.1% | growth (SK-MEL-5 melanoma): 91.3% | growth (UACC-62 melanoma): 85.6% | growth (LOX IMVI melanoma): 93.8% | growth (SK-MEL-28 melanoma): 107% | growth (SK-MEL-2 melanoma): 103% | growth (EKVX NSCLC): 102% | growth (SN12C renal): 101% | growth (UO-31 renal): 79.7% | growth (TK-10 renal): 110% | growth (ACHN renal): 96.7% | growth (CAKI-1 renal): 106% | growth (A498 renal): 93.9% | growth (CCRF-CEM leukemia): 110% | growth (MOLT-4 leukemia): 87.9%

CC1(C)C(=O)/C(=C\c2cccnc2)C[C@]2(C)[C@H]3CC=C4[C@@H]5C[C@@](C)(C(=O)O)CC[C@]5(C)CC[C@@]4(C)[C@]3(C)CC[C@@H]12
growth (HCT-15 colon): 87.5% | growth (HT29 colon): 91.5% | growth (SNB-75 CNS): 82% | growth (SNB-19 CNS): 96.8% | growth (U251 CNS): 89% | growth (PC-3 prostate): 75.3% | growth (SK-MEL-5 melanoma): 109% | growth (UACC-62 melanoma): 97.7% | growth (LOX IMVI melanoma): 99.5% | growth (SK-MEL-28 melanoma): 109% | growth (SK-MEL-2 melanoma): 96.8% | growth (EKVX NSCLC): 95.8% | growth (SN12C renal): 94.2% | growth (UO-31 renal): 84.2% | growth (TK-10 renal): 101% | growth (ACHN renal): 95.8% | growth (CAKI-1 renal): 86.9% | growth (A498 renal): 100% | growth (CCRF-CEM leukemia): 81.8% | growth (MOLT-4 leukemia): 87.2%

COc1ccc(N(C)c2nc(Cl)nc3cnn(C)c23)cc1
growth (HCT-15 colon): 9.08% (active) | growth (HT29 colon): -9.42% (active) | growth (SNB-75 CNS): 18.7% | growth (SNB-19 CNS): 29.7% | growth (U251 CNS): 17.8% | growth (PC-3 prostate): 16.2% | growth (SK-MEL-5 melanoma): -25.2% (active) | growth (UACC-62 melanoma): 32% | growth (LOX IMVI melanoma): 18.7% | growth (SK-MEL-28 melanoma): 58.2% | growth (SK-MEL-2 melanoma): 22.2% | growth (EKVX NSCLC): 46.1% | growth (SN12C renal): 27.8% | growth (UO-31 renal): 34% | growth (TK-10 renal): 50.9% | growth (ACHN renal): 23.9% | growth (CAKI-1 renal): 22.9% | growth (A498 renal): -9.16% (active) | growth (CCRF-CEM leukemia): 13% | growth (MOLT-4 leukemia): 14.9%
